Our source for the composite z-score and composite Z-score values is PubChem BioAssay.

Calls of active or inactive are those of the source.

For one assay, the target named is Albumin (Bos taurus) (UniProt P02769). Description: compounds binding labelled BSA control protein – biochemical, small-molecule microarray, Alexa647 label, 635/667 nm fluorescence, artefact control for SMM control protein annotation, profiling panel (AID 1118).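 Note: score merges 667 nm emission intensity and signal-to-noise per printed compound spot.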 As to conditions: BSA-A647 binding, fluorescence 635 nm, higher = more signal.
Albumin (Bos taurus), sequence (P02769 whole entry, looked up): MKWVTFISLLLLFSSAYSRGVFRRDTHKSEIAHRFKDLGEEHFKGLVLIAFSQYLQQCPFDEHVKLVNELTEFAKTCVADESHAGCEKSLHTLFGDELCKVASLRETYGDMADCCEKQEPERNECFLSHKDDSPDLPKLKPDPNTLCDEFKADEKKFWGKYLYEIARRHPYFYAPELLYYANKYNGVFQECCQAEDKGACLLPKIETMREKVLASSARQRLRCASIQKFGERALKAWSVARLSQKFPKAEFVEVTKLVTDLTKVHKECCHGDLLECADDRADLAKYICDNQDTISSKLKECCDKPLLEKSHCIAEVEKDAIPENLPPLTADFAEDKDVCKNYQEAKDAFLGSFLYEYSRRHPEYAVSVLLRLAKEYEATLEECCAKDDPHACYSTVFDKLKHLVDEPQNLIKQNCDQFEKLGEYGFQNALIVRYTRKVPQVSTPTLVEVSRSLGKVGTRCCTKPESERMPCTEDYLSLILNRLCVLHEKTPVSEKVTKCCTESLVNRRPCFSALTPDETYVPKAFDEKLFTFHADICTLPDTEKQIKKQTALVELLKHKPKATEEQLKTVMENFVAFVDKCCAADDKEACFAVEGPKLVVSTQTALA
Assay [1] in a line: probe aXIP binding to arrayed compounds – biochemical, NeuroSMM set, 635/667 nm fluorescence, primary screen (AID 1119).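 Note: probe is the protein aXip251-270 applied at 1 µg/mL to compound-printed slides; binding of probe to printed compounds measured as 667 nm fluorescence plus signal to noise.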 The settings on record: small-molecule microarray, higher = more signal, called active from +8 up or from −8 down.
Assay [2] can be described thus: probe aNOTCH3 binding on compound microarray – biochemical, small-molecule microarray, 635/667 nm fluorescence, primary screen (AID 1120).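 Note: probe is a biotin-tagged antibody raised against NOTCH3 rather than NOTCH3 protein; score merges spot fluorescence near 667 nm with spot signal to noise.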 As to conditions: higher = more signal.
Assay [3] is described as follows: probe aNOTCH2 binding on compound microarray – biochemical, small-molecule microarray, 635/667 nm fluorescence, primary screen (AID 1121).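 Note: score merges feature fluorescence read at 667 nm with its signal to noise.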 The settings on record: higher = more signal.
Assay [4] has as its target Carbonic anhydrase 2 (Homo sapiens) (UniProt P00918). Description: compounds binding carbonic anhydrase 2 – biochemical, small-molecule microarray, Alexa647-labelled CAII, profiling panel (AID 1122). As to conditions: CAII-A647 binding fluorescence, higher = more signal.
The nature of assay [5]: COS7 lysate on small-molecule microarray, probe aHis, 635 nm (AID 1123).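 Note: z-score combines 667nm fluorescence intensity with signal-to-noise per printed compound spot.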 As to conditions: COS7 cell lysate, fluorescence, higher = more signal.
Assay [6] can be described thus: probe aLAP1 signal on lysate-treated microarray – cell lysate, small-molecule microarray, COS7 lysate, primary screen (AID 1124).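 Note: lysate comes from COS7 cells expressing LAP1 and is applied at 0.3 µg/mL; score merges spot fluorescence near 667 nm with signal-to-noise over triplicate slides.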 The settings on record: probe aLAP1, fluorescence, higher = more signal.
In a further assay the test system is Sam68 (KHDRBS1). The experiment in a line: compounds binding KHDRBS1 protein – biochemical, small-molecule microarray, 635 nm fluorescence, primary screen (AID 1125).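 Note: score merges 667 nm channel intensity with signal to noise over triplicate slides.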 As to conditions: higher = more signal.
In assay [7] the test system is Chordin-like protein 2 (CHRDL2). Description: compounds binding chordin-like 2 – biochemical, small-molecule microarray, 635 nm fluorescence, primary screen (AID 1126).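 Note: printed compound slides probed with Chrdl2 protein at 4 µg/mL for 1 h at 4 C; score merges 667 nm emission intensity with signal to noise over three replicate slides.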 The settings on record: fluorescence 635 nm, higher = more signal.
For assay [8], the target named is Concanavalin-A (Canavalia ensiformis) (UniProt P02866). Description: compounds binding concanavalin A lectin – biochemical, small-molecule microarray, Alexa647 label, 635 nm, artefact control for SMM control protein annotation, primary screen (AID 1127).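 Note: z combines 667 nm emission intensity with signal-to-noise across three replicate slides.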 The settings on record: ConA-A647 binding fluorescence, higher = more signal.
Concanavalin-A (Canavalia ensiformis), sequence (P02866 whole entry, looked up): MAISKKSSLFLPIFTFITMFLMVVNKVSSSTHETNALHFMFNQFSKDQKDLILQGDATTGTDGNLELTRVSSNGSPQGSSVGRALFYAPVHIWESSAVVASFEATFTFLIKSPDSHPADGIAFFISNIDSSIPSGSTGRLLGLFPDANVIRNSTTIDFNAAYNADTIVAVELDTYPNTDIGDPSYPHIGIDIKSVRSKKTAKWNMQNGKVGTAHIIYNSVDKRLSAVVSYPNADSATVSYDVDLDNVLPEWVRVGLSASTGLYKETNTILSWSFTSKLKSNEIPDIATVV

Consider `CCCNC(=O)OC[C@H]1O[C@H](CCON=C(C)CCN2CCCc3nc(C)c(C)cc32)C=C[C@@H]1Oc1ccc(OC)cc1`, for which the composite z-score in the assay with Albumin (Bos taurus) is 0.727; in [2], 0.0894; in [3], -0.0846; in assay [4], 0.147; in assay [5], 1.21; in assay [6], 0.0156. For the same molecule, the composite z-score in the assay with Sam68 (KHDRBS1) was 1.29; in assay [7], 0.0783; in assay [8], 0.925. Besides, the composite Z-score in [1] is 0.475 (inactive).
`O=C1[C@H]2[C@H]3[C@H](O)[C@H](O)CC(=NOCc4ccccc4)[C@@H]3CC[C@H]2C(=O)N1Cc1ccc2c(c1)OCO2`: the composite z-score in the assay with Albumin (Bos taurus) was 0.0462; in [2], 0.0306; in [3] it was -0.0131; in [4], 0.618; in assay [5], -0.0974; in assay [6] it was -0.0389. The composite z-score with Sam68 (KHDRBS1) is -0.0391; in assay [7] it was 0.124; in assay [8], -0.0139. For the same molecule, in [1], the composite Z-score is 0.0289 (inactive).
Regarding `CC(C)CCN1CCc2nc(COc3ccccc3)c3c(c2C1)CO[C@@H](C)C3`, the composite z-score in the assay with Albumin (Bos taurus) is 0.536; in [2], -0.0343; in [3], -0.0797; in [4], 0.319; in assay [5], 0.965; in assay [6], 0.378. For the same molecule, the composite z-score turned out to be 0.0676 with Sam68 (KHDRBS1), 0.119 in assay [7] and 0.432 in assay [8]. Besides, the composite Z-score in [1] is 0.354 (inactive).
Consider `CCCNC(=O)OC[C@H]1O[C@H](CCON=C(C)CCN2CCc3nc(CC)c(CC)cc3C2)C=C[C@@H]1Oc1ccc(OC)cc1`, for which the composite z-score in the assay with Albumin (Bos taurus) is 0.322; in [2], 0.105; in assay [3], -0.14; in assay [4] it was -0.164; in assay [5], 0.176; in assay [6], 0.0186. Moreover, the composite z-score in the assay on Sam68 (KHDRBS1) was 0.285; in [7] it was -0.0024; in assay [8], 0.0004. For the same molecule, the composite Z-score in assay [1] is 0.0421 (inactive).
With `CC(C)(C)N1C(=O)[C@H]2[C@H]3[C@H](O)C=CC(=O)[C@@H]3CC[C@H]2C1=O`, the composite z-score with Albumin (Bos taurus) was -0.161; in assay [2], -0.0584; in [3] it was 0.0098; in assay [4], -0.0943; in [5], -0.463; in assay [6] it was 0.632. The composite z-score in the assay with Sam68 (KHDRBS1) was -0.0221; in assay [7], 0.311; in assay [8] it was 0.607. For the same molecule, in assay [1], the composite Z-score was 0.913 (inactive).
As to `O=C1[C@H]2[C@H]3[C@H](O)[C@H](O)CC(=NOCc4ccccc4)[C@H]3CC[C@H]2C(=O)N1Cc1ccc2c(c1)OCO2`, the composite z-score with Albumin (Bos taurus) was 0.116; in assay [2], 0.0116; in assay [3] it was -0.146; in [4] it was -0.0448; in assay [5] it was 1.1; in assay [6], 0.148. The composite z-score in the assay on Sam68 (KHDRBS1) was -0.18; in [7] it was 0.408; in assay [8], -0.261. Besides, the composite Z-score in [1] is -0.192 (inactive).
Turning to `O=C1OCCC=C1C(O)CCc1ccccc1` (stereo not given), the composite z-score was -0.561 with Albumin (Bos taurus); -0.158 in assay [2]; -0.145 in assay [3]; 0.192 in assay [4]; -0.215 in assay [5]; 0.181 in assay [6]. Further, the composite z-score in the assay with Sam68 (KHDRBS1) was -0.0924; in [7], 0.575; in assay [8], -0.0631. Moreover, the composite Z-score in [1] is 0.149 (inactive).
In the case of `COC(=O)[C@H](C)NC(=O)CCC1CC(OC(=O)NCc2ccc3c(c2)OCO3)CC2(CCCC(COC(=O)NCC3CCCCC3)O2)O1` (stereo not given in full), the composite z-score is 0.569 in the assay with Albumin (Bos taurus); -0.0111 in assay [2]; -0.0947 in [3]; 0.234 in [4]; 1.19 in assay [5]; -0.111 in assay [6]. Moreover, the composite z-score amounted to 1.29 in the assay with Sam68 (KHDRBS1), 0.435 in [7] and 1.05 in [8]. Moreover, the composite Z-score in assay [1] was -0.0882 (inactive).
For the molecule `Cn1c(=O)n2n(c1=O)[C@H]1[C@H](O)[C@@H]3O[C@@H]3C(=NOCc3ccccc3)[C@H]1CC2`, the composite z-score with Albumin (Bos taurus) was 0.0494; in assay [2], -0.112; in [3], -0.14; in assay [4], 0.487; in assay [5] it was 0.444; in assay [6] it was -0.0493. The composite z-score was 0.557 in the assay with Sam68 (KHDRBS1), -0.37 in assay [7] and -0.136 in [8]. Besides, the composite Z-score in [1] is -0.054 (inactive).
Consider `CC(C)CON=C1C[C@@H](O)[C@@H](O)[C@@H]2[C@@H]3C(=O)N(c4ccc(F)cc4F)C(=O)[C@@H]3CC[C@H]12`, for which the composite z-score with Albumin (Bos taurus) was 0.541; in [2] it was -0.122; in assay [3], -0.17; in assay [4], 0.501; in assay [5], 0.602; in [6], 0.311. Further, the figures for the composite z-score (in the assay on Sam68 (KHDRBS1); in [7]; in [8]) were 1.28, 0.554 and 0.303, respectively. In addition, the composite Z-score in [1] is 0.109 (inactive).
Turning to `C=CC[C@@H]1C=C[C@H](ON=C(C)CCC(=O)OC[C@H]2O[C@H](C#Cc3ccccc3)C=C[C@@H]2Oc2ccc(C)cc2)[C@@H](CO)O1`, the composite z-score with Albumin (Bos taurus) is 0.791; in assay [2] it was -0.0898; in [3] it was -0.101; in [4], 0.286; in [5], 1.23; in assay [6], 0.441. Besides, the results for the composite z-score (in the assay with Sam68 (KHDRBS1); in [7]; in assay [8]) were 1.29, 0.126 and 1.13, respectively. Also, in assay [1], the composite Z-score is 0.153 (inactive).
For the molecule `COc1cccc([C@H]2Oc3ccc(OC)cc3C(=NOC(C)CN3CCCCc4nc(C)c(C)cc43)[C@@H]2O)c1` (stereo not given in full), the composite z-score is 0.604 with Albumin (Bos taurus); 0.0876 in assay [2]; -0.106 in assay [3]; 0.293 in [4]; 0.47 in assay [5]; -0.456 in assay [6]. In addition, the composite z-score in the assay with Sam68 (KHDRBS1) is 0.523; in assay [7] it was 0.267; in assay [8] it was 0.653. For the same molecule, in assay [1], the composite Z-score is -0.352 (inactive).
Consider `C[C@@H]1CC[C@H]2C(=O)O[C@@H](Cc3ccccc3)CN2[C@H]1c1ccc(Br)cc1`, for which the composite z-score was 0.126 with Albumin (Bos taurus); -0.0997 in [2]; -0.106 in [3]; 0.512 in assay [4]; 0.871 in assay [5]; 0.912 in assay [6]. Moreover, the composite z-score was found to be 1.06 in the assay with Sam68 (KHDRBS1), 0.227 in assay [7] and 0.266 in assay [8]. Further, in assay [1], the composite Z-score was -0.358 (inactive).
Consider `COC(=O)[C@@H]1CC[C@H](C)[C@@H](c2ccc(C)cc2)N1C(=O)c1ccc(C=NO[C@H](C)c2cn([C@H](CO)Cc3ccccc3)nn2)cc1`, for which the composite z-score in the assay with Albumin (Bos taurus) is 0.279; in assay [2] it was 0.217; in [3], 0.111; in assay [4], 0.233; in [5], -0.141; in assay [6], 0.452. Besides, the composite z-score is 1.02 in the assay with Sam68 (KHDRBS1), 0.684 in assay [7] and 0.653 in assay [8]. Further, the composite Z-score in assay [1] was 0.402 (inactive).
